Measured values published in the supplement of paper PMC10849652.
About 7,900 targets were measured; listed, in parts, are those with a hit and a random draw of the rest. About 0.6% of all pairs of compound and target were hits.

Assays:
Assay in all cases: log2 fold change, soluble protein after heating vs DMSO (PISA); higher = thermal stabilisation; K562 cells, 10 uM, 30 min; active = over 0.2 and 3.5 SD of the protein, either way, in both replicates (recomputed)
[1] = compound: CC[C@@H]1C(=O)N(C)c2cnc(Nc3ccc(C(=O)NC4CCN(C)CC4)cc3OC)nc2N1C1CCCC1
Procedure, shortened: (§1)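 Thermal stability values are relative to control samples and come from duplicates. They are expressed as log2 fold changes. For measurement, K562 cells (2×10^6 cells/mL) received 10 μM compound for 30 min, and aliquots were heated for 3 min over 48°C-58°C, pooled, and extracted at 4°C in PBS with 0.5% NP-40. Soluble protein, the supernatant after 21,000xg for 90 min, was quantified by TMTpro 16plex LC-MS/MS with equalised channel sums.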

[2] = compound: CC[C@@H]1C(=O)N(C)c2cnc(Nc3ccc(C(=O)N[C@H]4CC[C@H](N5CCN(CC6CC6)CC5)CC4)cc3OC)nc2N1C(C)C [volasertib]
Procedure, shortened: as §1

[3] = compound: CC[C@H](C)N1C=C(C2=C(C=C(C=C21)C3=CN=C(C=C3)N4CCNCC4)C(=O)NCC5=C(C=C(NC5=O)C)C)C
Procedure, shortened: as §1

[4] = compound: CC[C@H](C)[C@@H](C(=O)N[C@@H]([C@@H](C)O)C(=O)N[C@@H](CC(C)C)C(=O)[C@]1(CO1)C)NC(=O)[C@H]([C@@H](C)CC)N(C)C(=O)C [epoxomicin]
Procedure, shortened: as §1

[5] = compound: CCn1c(C(=O)N(C2CC2)C2CC2)cc2c3c(ncn3C)c(Nc3cc(C)n(C)n3)nc21
Procedure, shortened: as §1

[6] = compound: CCn1cc(-c2ccnc3[nH]c(-c4cccc(CN(C)C)c4)cc23)c(-c2ccc(NC(=O)N(C)C)cc2)n1
Procedure, shortened: as §1

[7] = compound: CN(C)CC(=O)Nc1ccc2[nH]c(=O)c3ccccc3c2c1
Procedure, shortened: as §1

[8] = compound: CN(CCOC1=CC=C(C=C1)C[C@H]2C(=O)NC(=O)S2)C3=CC=CC=N3 (racemic) [rosiglitazone]
Procedure, shortened: as §1

[9] = compound: CN1C2=C(C3=C1C(=O)N(N=C3)CC4=CC(=CC=C4)N)SC(=C2)S(=O)C
Procedure, shortened: as §1

[10] = compound: CN1CCC(CNc2ccc3ncc(-c4cccc(OC(F)(F)F)c4)n3n2)CC1
Procedure, shortened: as §1

[11] = compound: CN1CCN(CCOc2cc(OC3CCOCC3)c3c(Nc4c(Cl)ccc5c4OCO5)ncnc3c2)CC1 [saracatinib]
Procedure, shortened: as §1

[12] = compound: CN1CCN(c2nc(C3=C(c4c[nH]c5ccccc45)C(=O)NC3=O)c3ccccc3n2)CC1 [sotrastaurin]
Procedure, shortened: as §1

[13] = compound: CN1CC[C@H](c2c(O)cc(O)c3c(=O)cc(-c4ccccc4Cl)oc23)[C@H](O)C1 [alvocidib]
Procedure, shortened: as §1

[14] = compound: CN1CCc2c(c3ccccc3n2Cc2ccc(C(=O)NO)cc2)C1 [Tubastatin A]
Procedure, shortened: as §1

[15] = compound: CNC(=O)C1=CC=CC=C1NC2=NC(=NC=C2Cl)NC3=C(C=C(C=C3)N4CCOCC4)OC
Procedure, shortened: as §1

[16] = compound: CNC(=O)c1ccc(Nc2ncc(C(F)(F)F)c(NCc3nccnc3N(C)S(C)(=O)=O)n2)cc1 [defactinib]
Procedure, shortened: as §1

[17] = compound: CNCc1ccc(-c2[nH]c3cc(F)cc4c3c2CCNC4=O)cc1 [rucaparib]
Procedure, shortened: as §1

[18] = compound: CNc1nc(-c2ccc3c(N)n[nH]c3c2)cc(N2C[C@@H](C(=O)NC3CCCCC3)CC[C@H]2C)n1
Procedure, shortened: as §1

[19] = compound: COC(=O)N[C@@H](C)CNc1nccc(-c2cn(C(C)C)nc2-c2cc(Cl)cc(NS(C)(=O)=O)c2F)n1 [encorafenib]
Procedure, shortened: as §1

[20] = compound: COC(=O)[C@H](CCSC)NC(=O)C1=C(C=C(C=C1)NC[C@H](CS)N)C2=CC=CC=C2
Procedure, shortened: as §1

Measured: log2 fold change

PARN (UniProt O95453)
inactive: [1] -0.146 | [3] 0.059 | [4] 0.051 | [5] -0.021 | [6] -0.076 | [7] 0.017 | [8] 0.017 | [9] -0.057 | [10] -0.196 | [11] -0.013 | [12] -0.008 | [13] -0.118 | [14] -0.017 | [15] 0.02 | [16] -0.141 | [17] 0.079 | [18] -0.022 | [19] 0.04 | [20] 0.014
active: [2] -0.401

PJA2 (UniProt O43164)
inactive: [1] -0.007 | [2] 0.001 | [3] 0.014 | [4] 0.202 | [5] 0.055 | [6] 0.066 | [7] -0.051 | [8] 0.004 | [9] -0.001 | [10] -0.156 | [11] -0.057 | [12] -0.014 | [13] 0.054 | [14] 0.061 | [15] -0.013 | [16] -0.003 | [17] 0.004 | [18] -0.053 | [19] -0.003 | [20] 0.049

PKN1 isoform 2 (UniProt Q16512)
inactive: [1] 0.005 | [2] -0.105 | [3] 0.084 | [4] 0.014 | [5] -0.185 | [6] -0.038 | [7] 0.009 | [8] 0.06 | [9] -0.021 | [11] -0.018 | [13] -0.048 | [14] 0.026 | [15] -0.088 | [16] -0.121 | [17] 0.022 | [18] 0.026 | [19] 0.024 | [20] -0.014
active: [10] -0.772 | [12] -0.645

PIR (UniProt O00625)
active: [14] -0.284
inactive: [1] -0.041 | [2] -0.069 | [3] -0.028 | [4] 0.034 | [5] 0.097 | [6] -0.006 | [7] 0.031 | [8] 0.02 | [9] -0.06 | [10] -0.052 | [11] 0.025 | [12] -0.01 | [13] -0.068 | [15] -0.002 | [16] -0.09 | [17] 0.045 | [18] 0 | [19] -0.045 | [20] 0.012

PCLAF (UniProt Q15004)
UniProt Q15004, sequence (Q15004 whole entry, looked up): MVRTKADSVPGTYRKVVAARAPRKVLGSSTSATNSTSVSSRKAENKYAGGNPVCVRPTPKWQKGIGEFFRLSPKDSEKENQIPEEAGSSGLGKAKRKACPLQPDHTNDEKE
inactive: [1] 0.085 | [2] 0.124 | [3] -0.046 | [4] 0.185 | [5] 0.012 | [6] 0.035 | [7] -0.087 | [8] -0.014 | [9] 0.001 | [10] 0.015 | [11] 0.057 | [12] 0.057 | [13] 0.138 | [14] 0.08 | [15] -0.094 | [16] 0.076 | [17] -0.094 | [18] -0.161 | [19] -0.046 | [20] 0.093

PSMC6 (UniProt P62333)
UniProt P62333, sequence (P62333 whole entry, looked up): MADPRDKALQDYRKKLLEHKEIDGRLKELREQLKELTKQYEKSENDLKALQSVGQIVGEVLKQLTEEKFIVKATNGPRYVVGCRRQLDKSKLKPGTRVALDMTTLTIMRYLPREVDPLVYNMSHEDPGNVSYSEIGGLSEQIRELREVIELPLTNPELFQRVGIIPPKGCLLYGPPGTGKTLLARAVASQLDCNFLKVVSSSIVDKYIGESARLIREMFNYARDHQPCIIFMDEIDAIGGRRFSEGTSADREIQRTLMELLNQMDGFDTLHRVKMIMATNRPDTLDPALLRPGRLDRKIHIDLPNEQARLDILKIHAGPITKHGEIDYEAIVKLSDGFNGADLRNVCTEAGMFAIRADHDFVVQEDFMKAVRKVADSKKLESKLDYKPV
inactive: [1] 0.033 | [2] 0.178 | [3] -0.021 | [5] -0.012 | [6] 0.029 | [7] -0.03 | [8] -0.038 | [9] 0.009 | [10] 0.018 | [11] -0.01 | [12] 0.015 | [13] 0.09 | [14] -0.025 | [15] -0.003 | [16] 0.079 | [17] 0.04 | [18] 0.009 | [19] 0.035 | [20] 0.026
active: [4] -0.312

PSMD11 (UniProt O00231)
inactive: [1] 0.011 | [2] 0.187 | [3] 0.036 | [4] -0.262 | [5] -0.016 | [6] 0 | [7] 0 | [8] -0.016 | [9] 0.018 | [10] 0.053 | [11] -0.065 | [12] -0.051 | [13] 0.051 | [14] 0.077 | [15] 0.013 | [16] 0.059 | [17] 0.039 | [18] 0.041 | [19] 0.042 | [20] -0.05

PEF1 (UniProt Q9UBV8)
UniProt Q9UBV8, sequence (Q9UBV8 whole entry, looked up): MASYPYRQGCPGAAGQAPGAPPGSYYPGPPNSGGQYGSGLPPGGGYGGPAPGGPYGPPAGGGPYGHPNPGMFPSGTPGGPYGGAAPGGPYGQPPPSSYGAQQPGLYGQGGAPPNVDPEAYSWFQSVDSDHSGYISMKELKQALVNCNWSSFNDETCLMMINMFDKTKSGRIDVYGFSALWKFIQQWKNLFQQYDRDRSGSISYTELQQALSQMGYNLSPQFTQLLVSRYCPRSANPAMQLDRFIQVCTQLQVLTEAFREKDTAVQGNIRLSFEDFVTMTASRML
inactive: [1] -0.144 | [3] 0.035 | [4] 0.101 | [5] 0.045 | [6] 0.002 | [7] -0.061 | [8] -0.022 | [9] -0.005 | [10] 0.048 | [11] 0 | [12] 0.053 | [13] -0.006 | [14] -0.004 | [15] 0.049 | [16] -0.01 | [17] -0.019 | [18] -0.014 | [19] -0.025 | [20] -0.003
active: [2] -0.329

PSMD6 (UniProt Q15008)
UniProt Q15008, sequence (Q15008 whole entry, looked up): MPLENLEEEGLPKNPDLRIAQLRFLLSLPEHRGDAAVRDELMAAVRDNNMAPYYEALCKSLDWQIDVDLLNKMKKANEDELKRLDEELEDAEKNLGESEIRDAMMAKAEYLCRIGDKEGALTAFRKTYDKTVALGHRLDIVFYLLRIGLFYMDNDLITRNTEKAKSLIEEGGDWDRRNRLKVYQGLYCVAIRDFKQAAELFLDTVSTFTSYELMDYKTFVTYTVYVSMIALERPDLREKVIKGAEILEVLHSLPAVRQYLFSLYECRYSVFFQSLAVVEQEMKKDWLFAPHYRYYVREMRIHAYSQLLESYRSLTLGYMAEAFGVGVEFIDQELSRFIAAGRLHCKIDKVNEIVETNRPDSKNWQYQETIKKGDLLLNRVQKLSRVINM
inactive: [1] 0.09 | [2] 0.18 | [3] 0.01 | [4] -0.247 | [5] -0.009 | [6] 0.063 | [7] -0.023 | [8] -0.029 | [9] 0.029 | [10] 0.061 | [11] -0.044 | [12] -0.035 | [13] 0.056 | [14] 0.025 | [15] 0.013 | [16] 0.046 | [17] 0.051 | [18] 0.062 | [19] 0.056 | [20] -0.021

PTPA (UniProt A6PVN8)
inactive: [1] 0.051 | [2] -0.041 | [3] -0.03 | [4] 0.053 | [5] 0.099 | [6] 0.047 | [7] 0.016 | [8] -0.105 | [9] 0.069 | [10] 0.011 | [11] 0.21 | [12] 0.003 | [13] 0.034 | [14] 0.131 | [15] -0.133 | [16] -0.045 | [17] 0.072 | [18] -0.008 | [19] 0.077 | [20] 0.039

PAK4 (UniProt O96013)
UniProt O96013, sequence (O96013 whole entry, looked up): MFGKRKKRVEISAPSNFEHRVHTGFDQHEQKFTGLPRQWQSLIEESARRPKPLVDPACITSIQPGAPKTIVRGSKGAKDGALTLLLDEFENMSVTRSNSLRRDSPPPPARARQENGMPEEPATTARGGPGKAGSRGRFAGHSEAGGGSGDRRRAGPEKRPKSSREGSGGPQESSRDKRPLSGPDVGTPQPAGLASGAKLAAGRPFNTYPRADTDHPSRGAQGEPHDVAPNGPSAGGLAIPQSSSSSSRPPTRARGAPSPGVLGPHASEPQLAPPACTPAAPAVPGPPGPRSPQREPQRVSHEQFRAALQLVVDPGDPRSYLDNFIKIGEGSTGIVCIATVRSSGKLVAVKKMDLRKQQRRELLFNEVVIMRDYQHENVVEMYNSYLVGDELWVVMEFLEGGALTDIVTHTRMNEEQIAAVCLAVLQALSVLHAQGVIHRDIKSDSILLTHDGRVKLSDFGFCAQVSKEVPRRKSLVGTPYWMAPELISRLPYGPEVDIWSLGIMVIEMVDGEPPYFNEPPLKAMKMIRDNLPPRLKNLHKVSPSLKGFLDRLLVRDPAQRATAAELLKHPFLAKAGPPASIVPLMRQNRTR
inactive: [1] -0.026 | [2] -0.088 | [3] -0.026 | [4] -0.017 | [5] 0.009 | [6] -0.059 | [7] -0.012 | [8] 0.062 | [9] 0.049 | [10] -0.083 | [11] -0.047 | [12] 0.098 | [13] -0.06 | [14] 0.005 | [15] -0.012 | [16] -0.017 | [17] -0.067 | [18] 0 | [19] 0.085 | [20] 0.03

PRCP (UniProt P42785)
UniProt P42785, sequence (P42785 whole entry, looked up): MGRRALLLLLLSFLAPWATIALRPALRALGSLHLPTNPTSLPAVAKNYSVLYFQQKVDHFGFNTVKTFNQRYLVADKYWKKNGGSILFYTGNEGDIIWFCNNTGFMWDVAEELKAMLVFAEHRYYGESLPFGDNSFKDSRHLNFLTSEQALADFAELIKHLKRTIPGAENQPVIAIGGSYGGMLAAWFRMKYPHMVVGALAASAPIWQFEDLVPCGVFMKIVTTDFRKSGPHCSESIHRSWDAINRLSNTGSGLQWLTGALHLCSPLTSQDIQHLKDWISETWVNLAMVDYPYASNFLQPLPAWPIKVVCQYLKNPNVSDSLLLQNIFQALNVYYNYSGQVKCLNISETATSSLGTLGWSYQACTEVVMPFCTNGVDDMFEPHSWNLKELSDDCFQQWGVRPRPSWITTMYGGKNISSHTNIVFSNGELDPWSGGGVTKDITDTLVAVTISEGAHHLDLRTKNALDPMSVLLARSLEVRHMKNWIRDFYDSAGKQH
active: [1] -0.265 | [2] -0.291 | [10] -0.389
inactive: [3] -0.024 | [4] -0.002 | [5] 0.037 | [6] 0.008 | [7] 0.014 | [8] 0.019 | [9] 0.024 | [11] 0.019 | [12] 0.054 | [13] 0.003 | [14] -0.01 | [15] 0.025 | [16] -0.009 | [17] 0.01 | [18] -0.035 | [19] 0.007 | [20] 0.05

PSMC2 (UniProt P35998)
UniProt P35998, sequence (P35998 whole entry, looked up): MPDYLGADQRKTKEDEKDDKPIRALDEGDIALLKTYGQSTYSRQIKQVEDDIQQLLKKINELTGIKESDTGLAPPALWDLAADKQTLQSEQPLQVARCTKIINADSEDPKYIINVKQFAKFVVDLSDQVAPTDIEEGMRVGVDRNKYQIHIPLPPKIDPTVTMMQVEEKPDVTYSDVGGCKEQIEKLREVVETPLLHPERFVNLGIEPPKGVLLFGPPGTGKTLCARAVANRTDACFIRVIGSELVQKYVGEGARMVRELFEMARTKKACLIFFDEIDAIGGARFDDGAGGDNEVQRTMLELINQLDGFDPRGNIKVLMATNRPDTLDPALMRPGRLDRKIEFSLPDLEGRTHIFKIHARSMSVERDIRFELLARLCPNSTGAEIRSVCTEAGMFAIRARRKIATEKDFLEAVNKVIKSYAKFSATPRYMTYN
active: [4] -0.324
inactive: [1] 0.042 | [2] 0.169 | [3] -0.019 | [5] 0.012 | [6] 0.024 | [7] -0.018 | [8] -0.044 | [9] 0.023 | [10] 0.039 | [11] -0.024 | [12] -0.03 | [13] 0.046 | [14] -0.01 | [15] -0.014 | [16] 0.061 | [17] 0.033 | [18] 0.035 | [19] 0.018 | [20] 0.001

POM121 (UniProt Q96HA1)
UniProt Q96HA1, sequence (Q96HA1 whole entry, looked up): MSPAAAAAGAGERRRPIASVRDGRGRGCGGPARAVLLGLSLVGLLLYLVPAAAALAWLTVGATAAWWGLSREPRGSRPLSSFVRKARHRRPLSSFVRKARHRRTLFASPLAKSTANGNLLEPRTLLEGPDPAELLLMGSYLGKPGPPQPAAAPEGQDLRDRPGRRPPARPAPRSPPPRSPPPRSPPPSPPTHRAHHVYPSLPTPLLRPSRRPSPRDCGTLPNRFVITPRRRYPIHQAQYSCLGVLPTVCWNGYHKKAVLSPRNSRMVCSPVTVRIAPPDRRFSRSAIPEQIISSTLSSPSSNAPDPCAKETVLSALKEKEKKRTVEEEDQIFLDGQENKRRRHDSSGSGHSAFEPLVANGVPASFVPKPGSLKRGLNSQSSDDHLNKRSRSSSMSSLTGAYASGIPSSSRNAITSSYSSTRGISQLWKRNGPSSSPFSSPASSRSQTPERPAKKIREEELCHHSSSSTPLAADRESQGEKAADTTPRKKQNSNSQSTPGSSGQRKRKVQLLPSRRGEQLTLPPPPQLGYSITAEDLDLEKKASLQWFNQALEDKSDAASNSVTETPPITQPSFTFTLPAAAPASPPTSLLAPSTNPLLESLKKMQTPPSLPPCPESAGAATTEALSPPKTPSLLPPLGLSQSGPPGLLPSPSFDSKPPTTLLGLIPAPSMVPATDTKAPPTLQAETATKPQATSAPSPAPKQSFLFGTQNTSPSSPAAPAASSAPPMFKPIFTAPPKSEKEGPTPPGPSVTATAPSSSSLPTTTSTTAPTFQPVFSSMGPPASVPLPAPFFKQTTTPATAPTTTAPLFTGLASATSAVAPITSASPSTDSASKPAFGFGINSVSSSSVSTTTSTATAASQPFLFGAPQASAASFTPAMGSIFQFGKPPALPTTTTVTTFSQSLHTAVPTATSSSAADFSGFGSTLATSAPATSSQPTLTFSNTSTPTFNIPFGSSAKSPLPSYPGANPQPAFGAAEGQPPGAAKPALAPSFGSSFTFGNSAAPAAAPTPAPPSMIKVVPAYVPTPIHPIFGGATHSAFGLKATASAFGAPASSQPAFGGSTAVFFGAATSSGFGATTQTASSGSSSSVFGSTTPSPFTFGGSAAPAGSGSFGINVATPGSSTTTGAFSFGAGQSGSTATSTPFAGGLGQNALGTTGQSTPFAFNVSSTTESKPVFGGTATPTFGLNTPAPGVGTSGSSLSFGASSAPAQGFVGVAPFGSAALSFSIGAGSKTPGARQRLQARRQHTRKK
inactive: [1] -0.017 | [2] -0.027 | [3] 0.056 | [4] -0.062 | [5] -0.037 | [6] 0.03 | [7] -0.071 | [8] 0.001 | [9] 0.137 | [10] -0.149 | [11] -0.043 | [12] -0.024 | [13] 0.023 | [14] 0.083 | [15] 0.126 | [16] 0.045 | [17] 0.069 | [18] 0 | [19] 0.075 | [20] -0.002

PIGG (UniProt Q5H8A4)
UniProt Q5H8A4, sequence (Q5H8A4 whole entry, looked up): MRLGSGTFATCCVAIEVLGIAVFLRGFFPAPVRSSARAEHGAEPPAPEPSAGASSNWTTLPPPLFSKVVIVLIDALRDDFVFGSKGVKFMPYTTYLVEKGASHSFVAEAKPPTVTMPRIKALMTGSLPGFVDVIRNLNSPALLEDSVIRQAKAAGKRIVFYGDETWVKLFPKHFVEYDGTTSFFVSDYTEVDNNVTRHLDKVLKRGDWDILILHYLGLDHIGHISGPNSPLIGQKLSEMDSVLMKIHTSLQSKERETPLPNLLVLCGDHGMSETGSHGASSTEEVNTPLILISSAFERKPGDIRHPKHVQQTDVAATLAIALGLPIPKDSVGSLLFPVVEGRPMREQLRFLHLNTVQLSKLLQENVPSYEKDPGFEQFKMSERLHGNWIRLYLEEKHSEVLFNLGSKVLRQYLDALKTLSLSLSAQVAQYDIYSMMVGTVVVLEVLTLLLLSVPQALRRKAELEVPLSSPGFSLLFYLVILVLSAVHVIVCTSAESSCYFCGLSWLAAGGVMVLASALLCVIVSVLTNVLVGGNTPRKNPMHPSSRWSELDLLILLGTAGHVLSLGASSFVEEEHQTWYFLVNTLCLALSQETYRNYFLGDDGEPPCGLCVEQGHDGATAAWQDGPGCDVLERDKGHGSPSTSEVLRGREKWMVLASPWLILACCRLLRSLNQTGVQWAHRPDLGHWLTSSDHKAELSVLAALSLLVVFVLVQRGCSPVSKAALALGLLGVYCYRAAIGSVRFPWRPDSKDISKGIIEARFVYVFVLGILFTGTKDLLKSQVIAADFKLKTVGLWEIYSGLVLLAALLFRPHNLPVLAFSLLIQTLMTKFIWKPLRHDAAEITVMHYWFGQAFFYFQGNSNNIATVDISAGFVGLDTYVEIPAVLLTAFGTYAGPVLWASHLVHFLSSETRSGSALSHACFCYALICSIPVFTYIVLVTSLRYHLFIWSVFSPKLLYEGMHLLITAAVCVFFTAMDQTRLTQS
inactive: [1] -0.062 | [2] 0.022 | [3] 0.037 | [4] -0.017 | [5] -0.049 | [6] -0.022 | [7] 0.009 | [8] 0.015 | [9] -0.04 | [10] 0.093 | [11] -0.02 | [12] -0.015 | [13] -0.011 | [14] -0.037 | [15] 0.013 | [16] 0.175 | [17] -0.013 | [19] 0.07 | [20] -0.057
active: [18] 0.27

POP1 (UniProt Q99575)
inactive: [1] 0.069 | [2] 0.092 | [3] 0.02 | [4] -0.001 | [5] 0.006 | [6] 0.028 | [7] -0.019 | [8] -0.025 | [9] -0.009 | [10] 0.075 | [11] 0.077 | [12] -0.01 | [13] -0.049 | [14] 0.026 | [15] -0.002 | [16] -0.055 | [17] 0.014 | [18] 0.014 | [19] 0.006 | [20] 0.016
